The source of these data is PubChem BioAssay (Tox21).

Structures are written as SMILES. Several values for one entry are separate records, joined by “and”; a condition that tells them apart may be missing. Identical values can stand only once. Inconclusive results are not listed. Where a call stands in place of a potency, no number is given. Unmarked numbers belong to inactive results. Activity calls are given as the source filed them. Calls come from the whole dose curve; as a rule, active = well fitted cell-killing curve with a large enough effect in the repeat runs; inconclusive = weak or mixed curves; inactive = no such curve, though single readings can be large or run the other way.
Potency is the fitted concentration of half-maximal effect.

The nature of the assay: qHTS assay to identify small molecule agonists of the peroxisome proliferator-activated receptor delta (PPARd) signaling pathway - cell viability counter screen (AID 743211). Note: nearly all actives have a fitted effect of over 55% in size. The note with it: PPARd-bla HEK293H viability, CellTiter-Glo luminescence, 17 h; series mostly up to 62.6 µM. An excerpt:
U.S. Tox21 Program National Center for Advancing Translational Sciences [NCATS] NIH Chemical Genomics Center [NCGC] U.S. Environmental Protection Agency [EPA] National Institutes of Environmental Health Sciences [NIEHS] National Toxicology Program [NTP] U.S. Food and Drug Administration [FDA] Tox21 Assay Overview: The peroxisome proliferator-activated receptors (PPARs) are lipid-activated transcription factors of the nuclear receptor superfamily with three distinct subtypes namely PPAR alpha, PPAR delta (PPARd) and PPAR gamma. All these subtypes heterodimerizes with Retinoid X receptor (RXR) and have different physiological functions. […] To identify the compounds that activate PPAR-delta signaling, GeneBLAzer PPAR delta UAS-bla HEK293H cell line (Invitrogen, Carlsbad, CA, USA) containing a beta-lactamase reporter gene under the control of an Upstream Activator Sequence (UAS) was used to screen the Tox21 compound library. The cytotoxicity of the Tox21 compound library against the PPARd-bla cell line was tested in parallel by measuring the cell viability using CellTiter-Glo assay (Promega, Madison, WI) in the same wells.
Tox21 Assay Protocol Summary: PPARd-bla cells were dispensed at 3000 cells/6uL/well in 1536-well black wall/clear bottom plates using a Multidrop Combi (Thermo Fisher Scientific, Waltham, MA) dispenser. After the assay plates were incubated at 37 C and 5% CO2 for 5 h, 23 nL of compounds dissolved in DMSO, positive controls or DMSO only was transferred to the assay plate by a Pintool station (Kalypsys, San Diego, CA). The assay plates were incubated at 37C for 17 h. After 1 uL of LiveBLAzerTM B/G FRET substrate was added using a Bioraptr Flying Reagent Dispenser (FRD) workstation (Beckman Coulter, Indianapolis, IN, USA), the plates were incubated at room temperature for 2 h, and fluorescence intensity was measured by an Envision plate reader (PerkinElmer, Shelton, CT). For cell viability readout that measures cytotoxicity, 3 ul/well of CellTiter-Glo reagent was added into the assay plates using a Bioraptr FRD. After 30 min incubation at room temperature, the luminescence intensity in the plates was measured using a ViewLux plate reader (PerkinElmer).
(In general: qHTS replaces the single test concentration by a dilution series.)
As for `O=C(O)c1cccc(C(F)(F)F)c1`, the Potency result is “inactive”. Turning to `NC[C@H]1O[C@H](O[C@H]2[C@H](O[C@@H]3O[C@H](CO)[C@@H](O)[C@H]3O)C(O)[C@H](N)C[C@@H]2N)[C@H](N)[C@@H](O)[C@@H]1O` (stereo not given in full), the activity change, negative = cytotoxicity was 8.47% [at 13.2 µM].

On to `Oc1cc(Cl)cc(Cl)c1Cl`, for which the Potency entry is “inactive”. Same read-out and setting: the entry for `CCC(CC)(CC(=O)Nc1cccc(/C=C/c2nc(C3CCC3)cs2)c1)C(=O)O` is “inactive”; for `Cc1ccc(C(C)C)cc2c(C)ccc1-2` it is “inactive”. With `CC(C(=O)O)c1ccc2c(c1)[nH]c1ccc(Cl)cc12` (stereo not given), the Potency entry is “inactive”. Same read-out and setting: next, `CCC(COC(=O)CCS)(COC(=O)CCS)COC(=O)CCS`: “inactive”; `CC(=O)OCC=C(C)C`: “inactive”; `CC(C)(C)c1ccc(C(O)CCCN2CCC(C(O)(c3ccccc3)c3ccccc3)CC2)cc1` (stereo not given): 10.6 µM (active). Turning to `Cc1nc(-c2ccc(Cl)cc2)oc1COC(C)(C)C(=O)O`, the Potency result was “inactive”. Still for that read-out and setting: the entry for `C=CC(C)(CCC=C(C)C)OC=O` (stereo not given) is “inactive”. On the same count and under the same terms, next, `CC[C@H](C)COC(=O)/C=C/c1ccc(N=Cc2ccc(OC)cc2)cc1`: “inactive”; `C/C=C/C=C/COC(=O)C(C)C`: “inactive”; `COC(=O)Nc1nc2ccc(C(=O)c3ccccc3)cc2[nH]1`: “inactive”. For `CN(C)[C@@H](CCOc1cccc2ccccc12)c1ccccc1`, the Potency was 23.7 µM (active). Still for that read-out and setting: next, `Cl[Si](Cl)(c1ccccc1)c1ccccc1`: “inactive”; `C[C@H]1NCc2cc(-c3ccc4c(=O)c(C(=O)O)cn(C5CC5)c4c3OC(F)F)ccc21`: “inactive”. On to `Clc1nnc(Cl)c2ccccc12`, for which the Potency entry was “inactive”. Regarding `COC(=O)c1ccccc1C`, the Potency entry is “inactive”. Take `ClCCl`: the Potency entry was “inactive”. The same measure, in the same setting: next, `Nc1cc(Cl)c(O)c(Cl)c1`: “inactive”.

On to `CCCCNS(=O)(=O)c1ccc(C)cc1`, for which the Potency result is “inactive”. For `COc1ccc2c(c1)c(CC(=O)OC/C=C(\C)CC/C=C(\C)CCC=C(C)C)c(C)n2C(=O)c1ccc(Cl)cc1`, the Potency entry is “inactive”. As for `COc1cc(/C=C/c2ccccc2)oc(=O)c1`, the Potency entry was “inactive”. With `CCCC1CCC(=O)CC1`, the Potency entry was “inactive”.

`C[C@@H](O)[C@H](N)C(=O)O`: the Potency entry was “inactive”. On the same count and under the same terms, next, `CN(C)C(=O)COC(=O)Cc1ccc(OC(=O)c2ccc(N=C(N)N)cc2)cc1`: “inactive”. On to `O=C(O)CN(CCN(CC(=O)O)CC(=O)O)CC(=O)O`, for which the activity change, negative = cytotoxicity was 0.566% [at 2.7 µM]. For `O=C(O)c1ccc2cc(C(=O)O)ccc2c1`, the Potency entry is “inactive”.

For the compound `C=Cc1cccc(C)c1`, the Potency result is “inactive”. Regarding `CC(C)(c1cc(Br)c(OCC(Br)CBr)c(Br)c1)c1cc(Br)c(OCC(Br)CBr)c(Br)c1` (stereo not given), the Potency result was “inactive”. For `O=C1CCc2cc(OCCCCc3nnnn3C3CCCCC3)ccc2N1`, the Potency entry was “inactive”. Turning to `O=c1c(O)c(-c2ccc(O)cc2O)oc2cc(O)cc(O)c12`, the Potency entry is “inactive”.

Turning to `C#Cc1ccc(-c2ccccc2F)cc1`, the Potency entry was “inactive”.

With `C=C(C)c1cccc(C(=C)C)c1`, the Potency entry is “inactive”. The same measure, in the same setting: the entry for `CC1(C)CC(O)CC(C)(C)N1` is “inactive”. Still for that read-out and setting: next, `COc1cccc2c1C(=O)c1c(O)c3c(c(O)c1C2=O)C[C@@](O)(C(C)=O)C[C@@H]3O[C@H]1C[C@H](N)[C@H](O)[C@H](C)O1`: 24.7 µM (active) and 33.5 µM (active). Still for that read-out and setting: next, `CCCCCC/C=C\CCCCCCCC(=O)O`: “inactive”; `Cc1c(N)cccc1C(F)(F)F`: “inactive”.

Consider `CC/C=C\CCCCCO`, for which the Potency entry was “inactive”.
